Pf Dd2 growth: Plasmodium falciparum Dd2 growth inhibition | P. falciparum Dd2 growth, SYBR Green, 72 h | Potency, µM (doses to about 28.9 µM), without a hit: at the highest dose activity, negative = inhibition, most hits filed as inhibitors | actives 4.3% (n = 120,000); active = well fitted inhibition curve with a large enough effect;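 note: plate controls were DMSO vehicle for no effect and reference drug for full effect; nearly all actives have a fitted effect of over 65% in size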
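Infected erythrocytes (Dd2, 0.3% parasitemia, 2.5% hematocrit final) are added to compound in RPMI-1640/Albumax II medium, grown 72 h at 37C in low oxygen, then lysed with saponin/Triton-X containing SYBR Green and read by fluorescence.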
Starred values were filed as active, the others as inactive; i = inactive; ! = a repeat was not active; [ ] = dose if it differs, or a comment. This excerpt belongs to a sample that is enriched for hits. Potency is the fitted concentration of half-maximal effect.

SMILES | Pf Dd2 growth
CC(=O)N1C[C@@H](C(=O)NCCc2c(C)noc2C)[C@H](c2nc(C)no2)C1 | -20%
CC(C)CNC(=O)Cc1ccc(N(Cc2cccc(F)c2)C(=O)c2ccco2)cc1 | -25%
COc1ccc(C2Cn3nnc(C(=O)N4CCN(C(=O)Cc5cccc(F)c5)CC4)c3CO2)cc1 (centres undefined) | -19%
O=C1NCCCCCCN(C(=O)Nc2ccc3c(c2)OCCO3)[C@H]2CCC[C@@H]12 | i
Cc1ccc(C)c(CN2CCC(CNC(=O)Cn3ncc4c([nH]c5ccccc54)c3=O)CC2)c1 | -19%
COc1ccc(F)c(CN2CCC(CO)(CN3CCCC3)CC2)c1 | i
O=C(CCCc1ccccc1)N1CCN(c2cc(-c3ccccc3)[nH]n2)CC1 | i
Cc1cccc(CNC(=O)C2c3ccccc3CC(=O)N2C(C)C)c1 (centres undefined) | i
CCOc1ccc(C(=O)c2cn(CC(=O)Nc3ccc(OC)cc3)c3cc4c(cc3c2=O)OCCO4)cc1 | 25%
CCCc1cc(CN(C)C(=O)CC2C(=O)NCCN2CCCc2ccccc2)[nH]n1 (centres undefined) | -18%
COc1ccccc1N1CCN(C(=O)c2ccc3c(c2)N(Cc2ccccc2)C(=O)c2ccccc2S3(=O)=O)CC1 | 7.1µM*
COc1ccc(OC)c([S+](=O)([O-])c2nnn3c2nc(NCc2ccncc2)c2ccccc23)c1 | -13%
COc1ccc(-c2cnc([C@@H]3COCCN3Cc3ccccc3)[nH]2)cc1 | 10µM*
COc1ccc(N2CC(C(=O)N(C)CCc3noc(C)n3)CC2=O)cc1Cl (centres undefined) | 4%
CC(=O)Nc1ccc(NC(=O)c2cc3sc(C)c(CN4CCCCC4)c3[nH]2)cc1 | 2.2µM*
Cc1ccc(NC(=O)N2CCC(CCNC(=O)C3CCC3)CC2)cc1F | -15%
COc1ccc(C(=O)Nc2nc3c(s2)C[C@@H]2[C@](C)(CO)[C@H](O)CC[C@@]2(C)[C@@H]3CC(=O)NCc2ccco2)cc1 | 2µM*
COc1ccc(S(=O)(=O)N2CCC3(CC2)CC(CC(=O)N2CCCC2)CCO3)cc1 (centres undefined) | i
Cc1ccc(NC(=O)c2c(C)oc3ncnc(N4CCCCC4)c23)c(C)c1 | 17%
Cc1oc2c(c1C(=O)NCCN(C)C)CN(C(=O)c1ccncc1)CC2 | -9%
Cc1ccc(NC(=O)Cn2c(N(C)Cc3ccccc3)nc(C)cc2=O)c(Cl)c1 | -7%
Cc1noc(C)c1[S+](=O)([O-])N1CCC2(Cc3ccccc3NC2=O)C1 (centres undefined) | 4%
O=C(c1nc(-c2ccccc2)c2ccccn12)N1CCN(c2ncccn2)CC1 | -6%
Cc1n[nH]c(C)c1CNc1cc(C2CC(O)C2)ncn1 (centres undefined) | 8%
COc1ccccc1C1C=C(c2ccc(C(C)C)cc2)Nc2nnnn21 (centres undefined) | i
SMILES | Pf Dd2 growth
COc1cccc(N2C(=O)NC(=NC3CCCCC3)C23CCCN(CCC(C)C)C3)c1 (centres undefined) | 11µM*
COc1ccc2[nH]cc(CCNC(=O)C3CCCCC(=O)N3Cc3ccccc3)c2c1 (centres undefined) | -26%
CCCCc1cc(C[C@@H]2C[C@H](NC(=O)NCC)C2(C)C)no1 | i
CCn1c(COc2ccc(Cl)cc2Cl)nc2ccccc21 | -19%
FC(F)(F)CN1C2CCC1CN(c1nccc(C(F)(F)F)n1)C2 | 16%
Cc1ccc(CCNC(=O)CN2C(=O)COc3ccc(S(=O)(=O)N4CCC(C)CC4)cc32)cc1 | -20%
O=C(Cc1cccs1)Nc1ccc2c(N3CCCCC3)ncnc2c1 | 5µM*
CCc1ccc(NC(=O)c2ccc3c(c2)N(Cc2ccc(C)cc2)CCS3)cc1 | 8.9µM*
O=C(O)C[C@@H]1CCN(C(=O)C2CC2)C[C@@H]1CCN1CCC(n2c(=O)[nH]c3ccccc32)CC1 | 33%
CCC(=O)N1CCc2cc(S(=O)(=O)NC(C(=O)NCc3ccccc3Cl)C(C)C)ccc21 (centres undefined) | i
O=C(Nc1ccc(F)c(Cl)c1)C1CCN(C(=O)c2ccc(F)cc2)CC1 | 9%
O=C(Cc1ccccc1)Nc1sc2c(c1C(=O)Nc1ccccc1Cl)CCCC2 | 13%
Cc1noc(C)c1[S+](=O)([O-])N1CCC(N2CCC[S+]2(=O)[O-])CC1 | i
Cc1ccc2nc(N3CCN(C(=O)C4CC4)CC3)sc2c1 | 33%
Cc1cccc(N2CCN(C(=O)c3ccc4c(c3)N(C)C3CCCCCN3C4=O)CC2)c1 (centres undefined) | 8.9µM*
c1ccc(-c2cnc(Nc3cncnc3)c3c2CCO3)cc1 | -12%[44.1 µM]
CCOC(=O)C1(Cc2ccccc2)CCCN(S(=O)(=O)c2cccs2)C1 (centres undefined) | -2%
CCN(C(=O)C1CCN(S(=O)(=O)c2cc(Br)cc3c2N(C(C)=O)CC3)CC1)c1cccc(C)c1 | 5µM*
CCOC(=O)C1CCCN(S(=O)(=O)c2ccc3c(c2)oc(=O)n3C)C1 (centres undefined) | -2%
O=C1NCc2ccccc2CC12CCCN(Cc1ccc(F)cc1)C2 (centres undefined) | -25%
COc1ccc(C(=O)N2CCCC(CO)CCNC(=O)CC2)cc1 (centres undefined) | -17%
O=C(Cn1cccc1-c1nc(-c2ccc3c(c2)OCO3)no1)NCc1ccc(F)cc1F | 12%
CCCCN1C(=O)c2ccccc2C(C(=O)Nc2nc(C)cs2)C12CCCC2 (centres undefined) | 5µM*
CSc1ncc(C(=O)N2CCN(c3cc(C)ccc3C)CC2)c(C)n1 | 16%
COc1ccc(S(=O)(=O)N(CC(=O)NCc2ccccc2OC)c2ccc(C)cc2)cc1 | -20%
SMILES | Pf Dd2 growth
CN(C)S(=O)(=O)c1ccc2c(c1)N(CC(=O)N1CCC(C(N)=O)CC1)CCS2 | 28%
CC(Cc1ccc2c(c1)OCO2)CN1CCC(CO)(CN2CCCC2)CC1 (centres undefined) | 5µM*
CC(C)CCN1CCOc2cc(C(=O)Nc3ccccc3)ccc2C1 | -14%[44.1 µM]
COc1ccc(CNC(=O)C[C@@H]2CCNC[C@@H]2Cc2cc(CN(C)Cc3ccccc3)on2)cc1 | i
CN1C[C@H]2CN(Cc3ccc(C(=O)O)cc3)CCN2C1=O | -5%[44.1 µM]
Cc1ccc(C2C=C(c3ccccc3)Nc3nc(NS(C)(=O)=O)nn32)cc1 (centres undefined) | 107%[5.79 µM]
O=C1Nc2ccc(-c3ccc4c(c3)OCO4)cc2C(=O)N2CCN(C(=O)c3cccs3)C[C@H]12 | i
CCC(=O)N1CCC2(CC1)OCC(C(=O)NCC(C)C)N2C(=O)c1cccc(OC)c1 (centres undefined) | 9%
Cc1cnc(C(=O)N2CCCC(c3nnc(Cn4cccn4)n3C)C2)cn1 (centres undefined) | 17%
COc1ccc(Cl)cc1-c1ccc2c(c1)C(=O)N1CC[C@H](NC(=O)C3CCCC3)[C@H]1C(=O)N2 | -1%
COc1ccc(NC(=O)c2cc(-c3ccc[nH]3)n[nH]2)c(OC)c1 | -2%
CCCCC(=O)N1CCN(C2CCN(CCC(C)C)C2=O)CC1 (centres undefined) | i
N#Cc1ccc(CN2CCCCCCNC(=O)CC2c2ccccc2)cc1 (centres undefined) | i
CCCN1C(=O)c2[nH]nc(-c3ccc(F)cc3)c2C1c1ccccn1 (centres undefined) | -15%
Cc1cccc(S(=O)(=O)N(C)CC2CCOC2)c1 (centres undefined) | 24%[5.79 µM]
CC(C)N(Cc1ccccc1)C(=O)C1CCCN(c2ncnc3onc(-c4ccc(F)cc4)c23)C1 (centres undefined) | 8.9µM*
O=C1NC2(CCN(Cc3ccsc3)CC2)COc2ccccc21 | 3.2µM*
Cc1ccc(C(=O)NC2CCN(c3cc(-c4ccc(F)cc4)[nH]n3)CC2)cc1C | i

Screening results: PubChem, National Center for Advancing Translational Sciences (NCATS)
